From paper PMC7862700, “An all-to-all approach to the identification of sequence-specific readers for epigenetic DNA modifications on cytosine”

Key:
Experiment in all cases: DAPPL (digital affinity profiling via proximity ligation, sequencing); 10 mM Tris-HCl pH 7.5, 50 mM NaCl, 1 mM DTT, 4% glycerol, room temperature, 30 min; GST-TFs on glutathione beads, 16-mer random dsDNA library, 0.1% formaldehyde crosslink after washing; high values mean tight binding
FEV = target: T1, FEV (Homo sapiens, UniProt Q99581 1-238); details: protein: recombinant; tags: N-terminal GST; dsDNA, one strand shown
T1 sequence: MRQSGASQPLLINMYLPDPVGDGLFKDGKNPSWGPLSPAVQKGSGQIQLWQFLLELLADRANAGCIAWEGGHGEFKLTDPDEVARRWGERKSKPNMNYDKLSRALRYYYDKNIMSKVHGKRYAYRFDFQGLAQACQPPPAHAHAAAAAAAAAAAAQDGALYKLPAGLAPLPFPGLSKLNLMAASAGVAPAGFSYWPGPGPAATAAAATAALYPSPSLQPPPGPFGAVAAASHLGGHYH
Outline: (§1)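 Pools of DNA-barcoded human transcription factors, expressed in yeast as GST fusions on glutathione beads and combined with a tag-only sample, were incubated with 200 nmole of a 16-mer random double-stranded DNA library. Incubation took 30 min at room temperature in Tris/NaCl/DTT/glycerol buffer and was followed by washing, 0.1% formaldehyde crosslinking, proximity ligation (BsaI/T4 ligase, 1 h, 37 °C), PCR amplification and sequencing on an Illumina NextSeq500. Binding signal is the ratio of a hexamer's read frequency for a factor to its frequency for the tag-only sample.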

ETV5 = ETV5 (Homo sapiens, UniProt P41161 1-510); details: protein: recombinant; tags: N-terminal GST; dsDNA, one strand shown
Chain of ETV5 (P41161 whole entry): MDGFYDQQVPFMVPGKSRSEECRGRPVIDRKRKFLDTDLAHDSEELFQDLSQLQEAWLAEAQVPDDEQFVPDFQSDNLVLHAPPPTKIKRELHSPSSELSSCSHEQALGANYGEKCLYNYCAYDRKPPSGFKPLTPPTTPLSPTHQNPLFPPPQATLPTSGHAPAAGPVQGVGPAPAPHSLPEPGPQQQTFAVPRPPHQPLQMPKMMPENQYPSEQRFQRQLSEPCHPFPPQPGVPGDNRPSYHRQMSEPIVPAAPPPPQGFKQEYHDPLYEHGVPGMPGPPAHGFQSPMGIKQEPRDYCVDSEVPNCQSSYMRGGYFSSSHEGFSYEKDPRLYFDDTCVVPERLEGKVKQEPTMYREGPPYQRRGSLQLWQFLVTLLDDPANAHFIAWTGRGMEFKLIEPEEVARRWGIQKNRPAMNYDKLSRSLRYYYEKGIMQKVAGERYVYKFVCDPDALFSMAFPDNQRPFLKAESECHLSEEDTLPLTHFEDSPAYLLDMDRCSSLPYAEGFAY
Outline: as §1

HSF1 = HSF1 (Homo sapiens, UniProt Q00613 1-529); details: protein: recombinant; tags: N-terminal GST; chain copies: 3; dsDNA, one strand shown
Chain of HSF1 (Q00613 whole entry): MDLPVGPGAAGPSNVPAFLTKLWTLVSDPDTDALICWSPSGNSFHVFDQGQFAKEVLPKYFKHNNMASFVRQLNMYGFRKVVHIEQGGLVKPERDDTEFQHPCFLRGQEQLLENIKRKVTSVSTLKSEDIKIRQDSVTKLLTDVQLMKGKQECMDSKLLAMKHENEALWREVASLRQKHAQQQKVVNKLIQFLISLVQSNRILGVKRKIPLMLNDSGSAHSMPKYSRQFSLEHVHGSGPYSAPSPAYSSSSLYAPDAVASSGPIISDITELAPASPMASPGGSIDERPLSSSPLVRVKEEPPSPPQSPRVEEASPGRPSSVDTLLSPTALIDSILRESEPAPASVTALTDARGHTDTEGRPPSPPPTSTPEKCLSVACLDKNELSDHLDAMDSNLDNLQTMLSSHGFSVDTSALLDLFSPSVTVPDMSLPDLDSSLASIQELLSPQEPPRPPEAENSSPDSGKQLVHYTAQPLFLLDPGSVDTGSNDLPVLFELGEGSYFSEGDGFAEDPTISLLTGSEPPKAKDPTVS
Outline: as §1

SPIC = target: T2, SPIC (Homo sapiens, UniProt Q8N5J4 1-248); details: protein: recombinant; tags: N-terminal GST; dsDNA, one strand shown
T2 sequence: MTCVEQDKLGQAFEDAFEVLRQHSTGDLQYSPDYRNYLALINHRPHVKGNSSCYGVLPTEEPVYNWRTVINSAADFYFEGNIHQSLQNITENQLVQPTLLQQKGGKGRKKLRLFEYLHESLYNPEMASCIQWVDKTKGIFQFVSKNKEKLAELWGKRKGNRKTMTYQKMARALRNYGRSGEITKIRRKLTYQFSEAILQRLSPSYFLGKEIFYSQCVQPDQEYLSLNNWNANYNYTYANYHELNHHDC
Outline: as §1

ELF4 = ELF4 (Homo sapiens, UniProt Q99607 1-663); details: protein: recombinant; tags: N-terminal GST; dsDNA, one strand shown
Chain of ELF4 (Q99607 whole entry): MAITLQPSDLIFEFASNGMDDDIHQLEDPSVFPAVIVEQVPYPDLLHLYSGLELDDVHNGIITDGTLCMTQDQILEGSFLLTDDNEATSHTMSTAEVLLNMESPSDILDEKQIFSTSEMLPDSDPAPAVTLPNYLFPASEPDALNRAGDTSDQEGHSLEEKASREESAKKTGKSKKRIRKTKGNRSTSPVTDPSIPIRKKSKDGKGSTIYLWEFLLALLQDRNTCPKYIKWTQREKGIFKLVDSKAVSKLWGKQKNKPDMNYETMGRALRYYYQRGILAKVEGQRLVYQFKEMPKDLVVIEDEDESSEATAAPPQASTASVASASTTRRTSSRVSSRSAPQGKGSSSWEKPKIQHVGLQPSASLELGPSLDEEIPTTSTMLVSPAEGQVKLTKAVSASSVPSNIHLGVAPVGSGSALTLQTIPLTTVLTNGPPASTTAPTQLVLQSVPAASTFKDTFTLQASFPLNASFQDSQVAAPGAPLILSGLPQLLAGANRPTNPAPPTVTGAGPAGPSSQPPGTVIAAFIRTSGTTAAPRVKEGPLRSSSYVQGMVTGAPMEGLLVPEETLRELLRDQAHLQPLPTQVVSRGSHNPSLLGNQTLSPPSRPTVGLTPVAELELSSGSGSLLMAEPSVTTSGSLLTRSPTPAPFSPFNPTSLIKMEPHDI
Outline: as §1

ELK4 = target: T3, ELK4 (Homo sapiens, UniProt P28324-2 1-405); details: protein: recombinant; tags: N-terminal GST; dsDNA, one strand shown
T3 sequence: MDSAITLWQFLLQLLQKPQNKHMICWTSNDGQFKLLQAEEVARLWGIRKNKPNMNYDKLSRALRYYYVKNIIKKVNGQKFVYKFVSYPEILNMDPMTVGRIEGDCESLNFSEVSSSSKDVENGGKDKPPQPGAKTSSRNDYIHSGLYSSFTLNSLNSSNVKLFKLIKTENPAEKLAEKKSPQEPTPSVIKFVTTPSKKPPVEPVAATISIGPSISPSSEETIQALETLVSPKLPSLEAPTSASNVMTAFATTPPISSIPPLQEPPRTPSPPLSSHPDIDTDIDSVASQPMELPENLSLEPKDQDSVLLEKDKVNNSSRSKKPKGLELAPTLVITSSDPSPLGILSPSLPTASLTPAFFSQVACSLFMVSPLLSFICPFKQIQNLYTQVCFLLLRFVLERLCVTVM
Outline: as §1

ETV2 = target: T4, ETV2 (Homo sapiens, UniProt O00321 1-342); details: protein: recombinant; tags: N-terminal GST; dsDNA, one strand shown
T4 sequence: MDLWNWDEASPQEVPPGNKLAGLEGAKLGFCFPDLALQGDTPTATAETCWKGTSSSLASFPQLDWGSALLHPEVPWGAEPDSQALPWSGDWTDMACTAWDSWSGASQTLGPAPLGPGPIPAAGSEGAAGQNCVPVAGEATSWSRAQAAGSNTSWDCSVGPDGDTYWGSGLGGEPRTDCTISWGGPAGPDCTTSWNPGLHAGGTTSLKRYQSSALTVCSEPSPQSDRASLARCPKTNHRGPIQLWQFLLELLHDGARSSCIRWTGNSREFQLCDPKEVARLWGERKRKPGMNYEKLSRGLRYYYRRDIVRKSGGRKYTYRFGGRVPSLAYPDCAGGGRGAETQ
Outline: as §1

ELF3 = target: T5, ELF3 (Homo sapiens, UniProt P78545 1-371); details: protein: recombinant; tags: N-terminal GST; dsDNA, one strand shown
T5 sequence: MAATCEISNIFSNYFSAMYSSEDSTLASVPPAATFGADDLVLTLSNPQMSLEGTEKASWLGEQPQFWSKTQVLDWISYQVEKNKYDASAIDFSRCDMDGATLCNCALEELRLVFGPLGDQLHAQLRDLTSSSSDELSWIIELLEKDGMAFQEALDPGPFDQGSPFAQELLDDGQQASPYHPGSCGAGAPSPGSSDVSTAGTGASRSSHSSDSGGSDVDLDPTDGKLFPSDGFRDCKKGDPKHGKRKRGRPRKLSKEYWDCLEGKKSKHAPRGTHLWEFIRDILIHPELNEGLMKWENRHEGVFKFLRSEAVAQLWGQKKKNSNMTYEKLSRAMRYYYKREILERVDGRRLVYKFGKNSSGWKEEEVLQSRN
Outline: as §1

CRX = CRX (Homo sapiens, UniProt O43186 1-299); details: protein: recombinant; tags: N-terminal GST; dsDNA, one strand shown
Chain of CRX (O43186 whole entry): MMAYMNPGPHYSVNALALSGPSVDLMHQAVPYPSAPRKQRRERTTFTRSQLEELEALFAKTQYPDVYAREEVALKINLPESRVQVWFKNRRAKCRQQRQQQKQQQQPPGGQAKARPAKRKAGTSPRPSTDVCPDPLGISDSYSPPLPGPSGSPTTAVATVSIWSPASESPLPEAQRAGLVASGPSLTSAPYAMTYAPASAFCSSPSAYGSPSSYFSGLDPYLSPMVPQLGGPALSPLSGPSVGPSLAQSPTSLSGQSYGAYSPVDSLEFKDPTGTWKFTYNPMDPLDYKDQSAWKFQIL
Outline: as §1

ETV1 = ETV1 (Homo sapiens, UniProt P50549 1-477); details: protein: recombinant; tags: N-terminal GST; dsDNA, one strand shown
Chain of ETV1 (P50549 whole entry): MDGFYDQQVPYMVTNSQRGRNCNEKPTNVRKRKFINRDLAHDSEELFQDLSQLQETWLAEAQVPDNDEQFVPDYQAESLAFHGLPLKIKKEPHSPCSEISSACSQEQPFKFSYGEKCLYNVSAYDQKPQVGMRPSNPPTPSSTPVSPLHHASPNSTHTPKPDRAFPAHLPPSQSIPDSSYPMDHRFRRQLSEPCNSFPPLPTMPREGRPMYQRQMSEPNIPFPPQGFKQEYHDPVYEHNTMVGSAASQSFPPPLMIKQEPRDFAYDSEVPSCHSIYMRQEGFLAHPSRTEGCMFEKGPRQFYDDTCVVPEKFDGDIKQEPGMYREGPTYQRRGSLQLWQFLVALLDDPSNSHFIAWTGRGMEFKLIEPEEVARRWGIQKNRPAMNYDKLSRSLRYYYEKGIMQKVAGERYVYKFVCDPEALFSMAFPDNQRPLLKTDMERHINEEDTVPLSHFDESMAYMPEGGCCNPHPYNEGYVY
Outline: as §1

## TAACTT
FEV
  binding signal: 1.51 fold enrichment (6-mer frequency, TF over GST control)
ETV5
  binding signal: 1.45 fold enrichment (6-mer frequency, TF over GST control)
HSF1
  binding signal: 1.28 fold enrichment (6-mer frequency, TF over GST control)
SPIC
  binding signal: 1.56 fold enrichment (6-mer frequency, TF over GST control)
ELF4
  binding signal: 1.33 fold enrichment (6-mer frequency, TF over GST control)
ELK4
  binding signal: 1.32 fold enrichment (6-mer frequency, TF over GST control)
ETV2
  binding signal: 1.59 fold enrichment (6-mer frequency, TF over GST control)
ELF3
  binding signal: 1.35 fold enrichment (6-mer frequency, TF over GST control)
CRX
  binding signal: 1.56 fold enrichment (6-mer frequency, TF over GST control)
ETV1
  binding signal: 1.33 fold enrichment (6-mer frequency, TF over GST control)

## GTAATT
FEV
  binding signal: 1.16 fold enrichment (6-mer frequency, TF over GST control)
ETV5
  binding signal: 1.23 fold enrichment (6-mer frequency, TF over GST control)
HSF1
  binding signal: 1.36 fold enrichment (6-mer frequency, TF over GST control)
SPIC
  binding signal: 1.21 fold enrichment (6-mer frequency, TF over GST control)
ELF4
  binding signal: 1.22 fold enrichment (6-mer frequency, TF over GST control)
ELK4
  binding signal: 1.11 fold enrichment (6-mer frequency, TF over GST control)
ETV2
  binding signal: 1.31 fold enrichment (6-mer frequency, TF over GST control)
ELF3
  binding signal: 1.19 fold enrichment (6-mer frequency, TF over GST control)
CRX
  binding signal: 1.59 fold enrichment (6-mer frequency, TF over GST control)
ETV1
  binding signal: 1.3 fold enrichment (6-mer frequency, TF over GST control)

## ACCTTC
FEV
  binding signal: 1.97 fold enrichment (6-mer frequency, TF over GST control)
ETV5
  binding signal: 1.96 fold enrichment (6-mer frequency, TF over GST control)
HSF1
  binding signal: 2.87 fold enrichment (6-mer frequency, TF over GST control)
SPIC
  binding signal: 1.66 fold enrichment (6-mer frequency, TF over GST control)
ELF4
  binding signal: 2.06 fold enrichment (6-mer frequency, TF over GST control)
ELK4
  binding signal: 2.06 fold enrichment (6-mer frequency, TF over GST control)
ETV2
  binding signal: 1.71 fold enrichment (6-mer frequency, TF over GST control)
ELF3
  binding signal: 1.95 fold enrichment (6-mer frequency, TF over GST control)
CRX
  binding signal: 1.88 fold enrichment (6-mer frequency, TF over GST control)
ETV1
  binding signal: 1.98 fold enrichment (6-mer frequency, TF over GST control)

## ATACTA
FEV
  binding signal: 1.13 fold enrichment (6-mer frequency, TF over GST control)
ETV5
  binding signal: 1.13 fold enrichment (6-mer frequency, TF over GST control)
HSF1
  binding signal: 1.34 fold enrichment (6-mer frequency, TF over GST control)
SPIC
  binding signal: 1.1 fold enrichment (6-mer frequency, TF over GST control)
ELF4
  binding signal: 1.19 fold enrichment (6-mer frequency, TF over GST control)
ELK4
  binding signal: 1.19 fold enrichment (6-mer frequency, TF over GST control)
ETV2
  binding signal: 1.14 fold enrichment (6-mer frequency, TF over GST control)
ELF3
  binding signal: 1.08 fold enrichment (6-mer frequency, TF over GST control)
CRX
  binding signal: 1.38 fold enrichment (6-mer frequency, TF over GST control)
ETV1
  binding signal: 1.1 fold enrichment (6-mer frequency, TF over GST control)

## AACTAT
FEV
  binding signal: 1.31 fold enrichment (6-mer frequency, TF over GST control)
ETV5
  binding signal: 1.37 fold enrichment (6-mer frequency, TF over GST control)
HSF1
  binding signal: 1.33 fold enrichment (6-mer frequency, TF over GST control)
SPIC
  binding signal: 1.43 fold enrichment (6-mer frequency, TF over GST control)
ELF4
  binding signal: 1.36 fold enrichment (6-mer frequency, TF over GST control)
ELK4
  binding signal: 1.45 fold enrichment (6-mer frequency, TF over GST control)
ETV2
  binding signal: 1.49 fold enrichment (6-mer frequency, TF over GST control)
ELF3
  binding signal: 1.26 fold enrichment (6-mer frequency, TF over GST control)
CRX
  binding signal: 1.26 fold enrichment (6-mer frequency, TF over GST control)
ETV1
  binding signal: 1.43 fold enrichment (6-mer frequency, TF over GST control)

## TGTCTA
FEV
  binding signal: 1.14 fold enrichment (6-mer frequency, TF over GST control)
ETV5
  binding signal: 1.24 fold enrichment (6-mer frequency, TF over GST control)
HSF1
  binding signal: 1.15 fold enrichment (6-mer frequency, TF over GST control)
SPIC
  binding signal: 1.35 fold enrichment (6-mer frequency, TF over GST control)
ELF4
  binding signal: 1.2 fold enrichment (6-mer frequency, TF over GST control)
ELK4
  binding signal: 1.06 fold enrichment (6-mer frequency, TF over GST control)
ETV2
  binding signal: 1.34 fold enrichment (6-mer frequency, TF over GST control)
ELF3
  binding signal: 1.06 fold enrichment (6-mer frequency, TF over GST control)
CRX
  binding signal: 1.05 fold enrichment (6-mer frequency, TF over GST control)
ETV1
  binding signal: 1.24 fold enrichment (6-mer frequency, TF over GST control)

## AAGCTG
FEV
  binding signal: 1.14 fold enrichment (6-mer frequency, TF over GST control)
ETV5
  binding signal: 1.08 fold enrichment (6-mer frequency, TF over GST control)
HSF1
  binding signal: 1.25 fold enrichment (6-mer frequency, TF over GST control)
SPIC
  binding signal: 1.08 fold enrichment (6-mer frequency, TF over GST control)
ELF4
  binding signal: 1.08 fold enrichment (6-mer frequency, TF over GST control)
ELK4
  binding signal: 1.19 fold enrichment (6-mer frequency, TF over GST control)
ETV2
  binding signal: 1.17 fold enrichment (6-mer frequency, TF over GST control)
ELF3
  binding signal: 1.28 fold enrichment (6-mer frequency, TF over GST control)
CRX
  binding signal: 1.59 fold enrichment (6-mer frequency, TF over GST control)
ETV1
  binding signal: 1.12 fold enrichment (6-mer frequency, TF over GST control)

## GAACTT
FEV
  binding signal: 1.72 fold enrichment (6-mer frequency, TF over GST control)
ETV5
  binding signal: 1.66 fold enrichment (6-mer frequency, TF over GST control)
HSF1
  binding signal: 2.03 fold enrichment (6-mer frequency, TF over GST control)
SPIC
  binding signal: 1.71 fold enrichment (6-mer frequency, TF over GST control)
ELF4
  binding signal: 1.52 fold enrichment (6-mer frequency, TF over GST control)
ELK4
  binding signal: 1.48 fold enrichment (6-mer frequency, TF over GST control)
ETV2
  binding signal: 1.44 fold enrichment (6-mer frequency, TF over GST control)
ELF3
  binding signal: 1.5 fold enrichment (6-mer frequency, TF over GST control)
CRX
  binding signal: 1.32 fold enrichment (6-mer frequency, TF over GST control)
ETV1
  binding signal: 1.68 fold enrichment (6-mer frequency, TF over GST control)
